{
  "source": "PubChem BioAssay (NCATS)",
  "note": "Records with an inconclusive call do not appear. A number with no mark means an inactive call. Activity calls are given as the source filed them. Calls follow the shape of the dose curve; as a rule, active = well fitted curve in either direction with a large enough effect (not every such curve was filed as active); inconclusive = small, poorly fitted or top-dose-only effect, or another doubt; inactive = flat fitted curve, though single readings scatter. % is scaled to controls: 0 for no effect and ±100 for the full control effect.",
  "data": [
    {"test": "AP1 Signaling Pathway (AID 357);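 also: ME-180 reporter cells stimulated with EGF at its EC50 level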", "conditions": "ME-180 AP-1-bla reporter, EGF-induced, beta-lactamase ratio, 5 h; at 17.2 µM (top of the series) unless noted", "summary_of_the_method": "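AP-1-bla ME-180 cells, Opti-MEM + 0.5% dialyzed FBS, plated overnight 37 °C. Cpd titration + EC50 EGF, 5 h 37 °C. CCF4 2.5 h RT; ex 405, em 460/530 ratio → %activity, AC50.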", "values": [
      {"smiles": "O=C(C1=C(O)C(=O)N(CCCN2CCOCC2)C1c1ccccn1)c1cccs1", "note": "(stereo not given)", "activity change, negative = inhibition": "-0.154%"},
      {"smiles": "OC(CNCCCN1CCCCC1)COc1ccccc1", "note": "(stereo not given)", "activity change, negative = inhibition": "-10.5%"},
      {"smiles": "COc1cc(C)nc(Oc2ccc(OCCOc3ccc(C)cc3)nn2)n1", "activity change, negative = inhibition": "-8.32%"},
      {"smiles": "COC(=O)C(NC(C)=O)(Nc1ccccn1)C(F)(F)F", "note": "(stereo not given)", "activity change, negative = inhibition": "-1.38%"},
      {"smiles": "O=C1c2ccccc2S(=O)(=O)N1CC(O)COc1ccc(Cl)cc1", "note": "(stereo not given)", "activity change, negative = inhibition": "-4.25%"},
      {"smiles": "O=P(Cc1nnco1)(c1ccccc1)c1ccccc1", "activity change, negative = inhibition": "-8.6%"},
      {"smiles": "CCOC(=O)c1cnc(SC2CC(=O)N(c3cccc(OC)c3)C2=O)nc1N", "note": "(stereo not given)", "activity change, negative = inhibition": "-16%"},
      {"smiles": "COC(=O)CSc1nc(C)c(C(C)=O)cc1C#N", "activity change, negative = inhibition": "4.99%"},
      {"smiles": "CCCCC1CC1C(=O)Nc1ccc(OC)c(OC)c1", "note": "(stereo not given)", "activity change, negative = inhibition": "-2.76%"},
      {"smiles": "CCC(NC(=O)Nc1ccc(O)cc1)(C(F)(F)F)C(F)(F)F", "activity change, negative = inhibition": "-8.11%"},
      {"smiles": "CCCCCC(=O)N1CC2(CC)CN(C(=O)CCCCC)CC(CC)(C1)C2=O", "activity change, negative = inhibition": "-3.04%"},
      {"smiles": "CC1(C)CC(=O)C2=C(C1)OC(N)=C(C#N)[C@@]21C(=O)N(CC(N)=O)c2ccccc21", "activity change, negative = inhibition": "10.8%"},
      {"smiles": "CCOC(=O)c1[nH]c2cc3c(cc2c1NC(=O)CN1CCC2(CC1)OCCO2)OCO3", "activity change, negative = inhibition": "-29.3%"},
      {"smiles": "CCN(CC)CCn1c(O)c(N=O)c2ccccc21", "activity change, negative = inhibition": "90.5% [activator] (active)"},
      {"smiles": "Cc1ccc(OCC(=O)N(C)CCc2ccccn2)cc1", "activity change, negative = inhibition": "-3.13%"},
      {"smiles": "Cc1cc(NCC2CCCO2)n2c(nc3ccccc32)c1C#N", "note": "(stereo not given)", "activity change, negative = inhibition": "-1.4%"},
      {"smiles": "COc1ccc2[nH]c(C)c(C(=O)CN3CCc4cc(OC)c(OC)cc4C3)c2c1", "activity change, negative = inhibition": "-11.9%"},
      {"smiles": "COc1cc(=O)n2c(-c3ccccc3)csc2n1", "activity change, negative = inhibition": "6.57%"},
      {"smiles": "Cc1nc(SCC(=O)Nc2ccc3c(c2)OCO3)c(C#N)c2c1CCCC2", "activity change, negative = inhibition": "-14.5%"},
      {"smiles": "Cc1cc(C)n(CC(=O)n2nc(C)cc2C)n1", "activity change, negative = inhibition": "11.3%"},
      {"smiles": "CCOc1ccc(CCNC(=O)C(O)c2ccccc2)cc1", "note": "(stereo not given)", "activity change, negative = inhibition": "13%"},
      {"smiles": "COC(=O)[C@@H](N)Cc1ccc(O)cc1", "activity change, negative = inhibition": "-11%"},
      {"smiles": "O=C(O)CN(c1ccccc1)C1SC(=O)NC1=O", "note": "(stereo not given)", "activity change, negative = inhibition": "3.92%"},
      {"smiles": "O=C(OCC#CCSc1nnc(-c2ccccc2)o1)c1cccs1", "activity change, negative = inhibition": "-3.3%"},
      {"smiles": "NC(=O)C1CCN(C2OC(=O)c3ccccc32)CC1", "note": "(stereo not given)", "activity change, negative = inhibition": "2.97%"},
      {"smiles": "O=C(CCCN1C(=O)c2ccccc2C1=O)N1CCC(c2ccccc2)C1", "note": "(stereo not given)", "activity change, negative = inhibition": "-21.8%"},
      {"smiles": "Cc1ccc(C(C)C)c(OCCNc2nc3c(c(=O)n(C)c(=O)n3C)n2C)c1", "activity change, negative = inhibition": "-0.712%"},
      {"smiles": "CCSc1nc(O)c(C2OC(=O)c3c2ccc(OC)c3OC)c(=O)n1-c1ccccc1", "note": "(stereo not given)", "activity change, negative = inhibition": "-10.9%"},
      {"smiles": "COC(=O)CSc1nc(C)c(Oc2ccccc2)c(=O)[nH]1", "activity change, negative = inhibition": "22.2%"},
      {"smiles": "O=C(c1cccc2ccccc12)N1CCC(N2CCN(c3ccccc3)CC2)CC1", "activity change, negative = inhibition": "-7.39%"},
      {"smiles": "Fc1ccc(C2C3=C(Nc4ncnn42)c2ccccc2OC3c2ccncc2)cc1", "note": "(stereo not given)", "activity change, negative = inhibition": "-29%"},
      {"smiles": "CC(=O)[C@H]1[C@@H]2C(=O)N(c3cccc(Cl)c3)C(=O)[C@@H]2[C@H]2c3ccccc3C=CN21", "activity change, negative = inhibition": "-11%"},
      {"smiles": "O=C(OCCN1CCOCC1)c1ccc(OCCN2CCOCC2)cc1", "activity change, negative = inhibition": "1.65%"},
      {"smiles": "Cn1c(=O)n(C)c2cc(C(=O)c3ccccc3)ccc21", "activity change, negative = inhibition": "17.6%"},
      {"smiles": "CN(C)CCCN(CCCNC(=O)/C=N/O)Cc1ccccc1", "activity change, negative = inhibition": "-5.3%"},
      {"smiles": "CN(C)C(=O)COn1c(SCC(=O)N(C)C)nc2ccccc2c1=O", "activity change, negative = inhibition": "6.36%"},
      {"smiles": "COc1cccc(C2/C(=C(/O)c3cnn(-c4ccccc4)c3C)C(=O)C(=O)N2CCN(C)C)c1OC", "note": "(stereo not given)", "activity change, negative = inhibition": "-4.08%"},
      {"smiles": "CC1CN(C2CCN(S(=O)(=O)Cc3ccccc3)CC2)CC(C)O1", "note": "(stereo not given)", "activity change, negative = inhibition": "3.47%"},
      {"smiles": "COc1cccc(C=NCCNC(=O)c2nonc2N)c1O", "activity change, negative = inhibition": "0.441%"},
      {"smiles": "CCOC(=O)C1=C(N)N2C(=O)CSC2=C(C(=O)OC)C1", "activity change, negative = inhibition": "-12.4%"}
    ]}
  ]
}
